From PubChem BioAssay (EPA / NIEHS) come the findings set out here.

Active and inactive are the calls of the source. The calls were made as follows: active = hit-call score of the fitted dose curve at least 0.9, where 1 is the maximum; inactive = score below 0.9.

One experiment can be described thus: ATG_E_Box_CIS: Attagene CIS-FACTORIAL HepG2 Assay for human Enhancer Box (E-box) (AID 2282936). As to conditions: HepG2 E-box cis-reporter transcription, actives raise or lower the signal. The gist of the method:
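DMSO served as negative control and baseline for bidirectional fitting. Human hepatoma HepG2 cells, transiently transfected with cis-reporter constructs, were dosed 24 h; reporter mRNA read by RT-PCR and capillary electrophoresis.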
For `c1ccc2c(c1)-c1cccc3cccc-2c13`, the outcome was inactive.
On the same count and under the same terms, next, `ClC1=C(Cl)C2(Cl)C3C(Cl)C=CC3C1(Cl)C2(Cl)Cl` (stereo not drawn): “inactive”; `COC(=O)c1ccccc1N`: “inactive”.
`c1ccc(NNc2ccccc2)cc1`: the result was inactive.
Take `c1ccc(C2CO2)cc1` (stereo not drawn): the result was inactive.
Same read-out and setting: next, `c1ccc2c(c1)oc1ccccc12`: “inactive”.
Consider `O=Cc1ccco1`, for which the result was inactive.
On the same count and under the same terms, next, `CCC(C)c1ccc(O)cc1` (stereo not drawn): “inactive”; `CCOc1cccc(C2(N3CCN(c4ccccc4)CC3)CCC(C)CC2)c1` (stereo not drawn): “inactive”.
Still for that read-out and setting: the entry for `COP(=S)(OC)SCN1C(=O)c2ccccc2C1=O` is “inactive”.
On the same count and under the same terms, the entry for `[Cl-].[Cl-].[Hg+2]` is “inactive”; for `CCN(CC)N=O` it is “inactive”; for `O=C(N[C@H](c1ccccc1)[C@@H]1CN2CCC1CC2)c1c(Cl)ccc(C(F)(F)F)c1Cl` it is “inactive”.

A further experiment in a line: ATG_M_61_CIS: Attagene CIS-FACTORIAL HepG2 Assay for M61 Transcription Factor (Internal Marker) (AID 2282937). The conditions noted are these: HepG2 Attagene CIS-FACTORIAL M61 internal marker reporter; actives raise or lower the signal. The gist of the method:
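Endogenous transcription factor activity in HepG2 is read through transiently transfected cis-element reporter units. After 24 h dosing, RNA undergoes reverse transcription, PCR and primer extension with 6-FAM before capillary electrophoresis; DMSO-referenced bidirectional fit.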
With `Nc1ccc(N=Nc2ccccc2)cc1`, the result was inactive.
Still for that read-out and setting: next, `O=C(O)C1C2CCC(O2)C1C(=O)O` (stereo not drawn): “inactive”.
The same measure, in the same setting: the entry for `O=C(Nc1ccccc1)c1ccccc1I` is “inactive”; for `CC(O)CCO` (stereo not drawn) it is “inactive”.
Same read-out and setting: next, `CC(C)(C)OOC(C)(C)CCC(C)(C)OOC(C)(C)C`: “inactive”; `O=C(Oc1ccc(Br)cc1)N1CCN2CCC1CC2`: “inactive”.
With `[O-][Cl+]O`, the molecule was called inactive.
With `Nc1ccc(Cl)cc1N`, the molecule was called inactive.
Same read-out and setting: next, `COc1cc(C=O)cc2c1[C@H](COC(N)=O)[C@]1(OC(C)=O)ON2C[C@H]2[C@@H]1N2C(C)=O`: “inactive”; `Nc1ccc([N+](=O)[O-])cc1`: “inactive”; `OCCCBr`: “inactive”.
Same read-out and setting: next, `CNC(=O)Oc1cccc2c1OC(C)(C)C2`: “inactive”; `N#CC(Br)(Br)C(N)=O`: “inactive”.
For the molecule `Clc1ccc(C(c2ccc(Cl)cc2)C(Cl)Cl)cc1`, the molecule was called inactive.
`Cc1ccc(N=C=O)cc1N=C=O`: the molecule was called inactive.
